# mHTT CaM bind – mHTT-calmodulin interaction abrogation. P42858. AlphaScreen His-mHTT/GST-CaM binding, luminescence. inhibition, % at 15 µM. actives 3.6% (n = 190,000). AID 1671202
# Target sequence (P42858 whole entry, looked up, change not shown): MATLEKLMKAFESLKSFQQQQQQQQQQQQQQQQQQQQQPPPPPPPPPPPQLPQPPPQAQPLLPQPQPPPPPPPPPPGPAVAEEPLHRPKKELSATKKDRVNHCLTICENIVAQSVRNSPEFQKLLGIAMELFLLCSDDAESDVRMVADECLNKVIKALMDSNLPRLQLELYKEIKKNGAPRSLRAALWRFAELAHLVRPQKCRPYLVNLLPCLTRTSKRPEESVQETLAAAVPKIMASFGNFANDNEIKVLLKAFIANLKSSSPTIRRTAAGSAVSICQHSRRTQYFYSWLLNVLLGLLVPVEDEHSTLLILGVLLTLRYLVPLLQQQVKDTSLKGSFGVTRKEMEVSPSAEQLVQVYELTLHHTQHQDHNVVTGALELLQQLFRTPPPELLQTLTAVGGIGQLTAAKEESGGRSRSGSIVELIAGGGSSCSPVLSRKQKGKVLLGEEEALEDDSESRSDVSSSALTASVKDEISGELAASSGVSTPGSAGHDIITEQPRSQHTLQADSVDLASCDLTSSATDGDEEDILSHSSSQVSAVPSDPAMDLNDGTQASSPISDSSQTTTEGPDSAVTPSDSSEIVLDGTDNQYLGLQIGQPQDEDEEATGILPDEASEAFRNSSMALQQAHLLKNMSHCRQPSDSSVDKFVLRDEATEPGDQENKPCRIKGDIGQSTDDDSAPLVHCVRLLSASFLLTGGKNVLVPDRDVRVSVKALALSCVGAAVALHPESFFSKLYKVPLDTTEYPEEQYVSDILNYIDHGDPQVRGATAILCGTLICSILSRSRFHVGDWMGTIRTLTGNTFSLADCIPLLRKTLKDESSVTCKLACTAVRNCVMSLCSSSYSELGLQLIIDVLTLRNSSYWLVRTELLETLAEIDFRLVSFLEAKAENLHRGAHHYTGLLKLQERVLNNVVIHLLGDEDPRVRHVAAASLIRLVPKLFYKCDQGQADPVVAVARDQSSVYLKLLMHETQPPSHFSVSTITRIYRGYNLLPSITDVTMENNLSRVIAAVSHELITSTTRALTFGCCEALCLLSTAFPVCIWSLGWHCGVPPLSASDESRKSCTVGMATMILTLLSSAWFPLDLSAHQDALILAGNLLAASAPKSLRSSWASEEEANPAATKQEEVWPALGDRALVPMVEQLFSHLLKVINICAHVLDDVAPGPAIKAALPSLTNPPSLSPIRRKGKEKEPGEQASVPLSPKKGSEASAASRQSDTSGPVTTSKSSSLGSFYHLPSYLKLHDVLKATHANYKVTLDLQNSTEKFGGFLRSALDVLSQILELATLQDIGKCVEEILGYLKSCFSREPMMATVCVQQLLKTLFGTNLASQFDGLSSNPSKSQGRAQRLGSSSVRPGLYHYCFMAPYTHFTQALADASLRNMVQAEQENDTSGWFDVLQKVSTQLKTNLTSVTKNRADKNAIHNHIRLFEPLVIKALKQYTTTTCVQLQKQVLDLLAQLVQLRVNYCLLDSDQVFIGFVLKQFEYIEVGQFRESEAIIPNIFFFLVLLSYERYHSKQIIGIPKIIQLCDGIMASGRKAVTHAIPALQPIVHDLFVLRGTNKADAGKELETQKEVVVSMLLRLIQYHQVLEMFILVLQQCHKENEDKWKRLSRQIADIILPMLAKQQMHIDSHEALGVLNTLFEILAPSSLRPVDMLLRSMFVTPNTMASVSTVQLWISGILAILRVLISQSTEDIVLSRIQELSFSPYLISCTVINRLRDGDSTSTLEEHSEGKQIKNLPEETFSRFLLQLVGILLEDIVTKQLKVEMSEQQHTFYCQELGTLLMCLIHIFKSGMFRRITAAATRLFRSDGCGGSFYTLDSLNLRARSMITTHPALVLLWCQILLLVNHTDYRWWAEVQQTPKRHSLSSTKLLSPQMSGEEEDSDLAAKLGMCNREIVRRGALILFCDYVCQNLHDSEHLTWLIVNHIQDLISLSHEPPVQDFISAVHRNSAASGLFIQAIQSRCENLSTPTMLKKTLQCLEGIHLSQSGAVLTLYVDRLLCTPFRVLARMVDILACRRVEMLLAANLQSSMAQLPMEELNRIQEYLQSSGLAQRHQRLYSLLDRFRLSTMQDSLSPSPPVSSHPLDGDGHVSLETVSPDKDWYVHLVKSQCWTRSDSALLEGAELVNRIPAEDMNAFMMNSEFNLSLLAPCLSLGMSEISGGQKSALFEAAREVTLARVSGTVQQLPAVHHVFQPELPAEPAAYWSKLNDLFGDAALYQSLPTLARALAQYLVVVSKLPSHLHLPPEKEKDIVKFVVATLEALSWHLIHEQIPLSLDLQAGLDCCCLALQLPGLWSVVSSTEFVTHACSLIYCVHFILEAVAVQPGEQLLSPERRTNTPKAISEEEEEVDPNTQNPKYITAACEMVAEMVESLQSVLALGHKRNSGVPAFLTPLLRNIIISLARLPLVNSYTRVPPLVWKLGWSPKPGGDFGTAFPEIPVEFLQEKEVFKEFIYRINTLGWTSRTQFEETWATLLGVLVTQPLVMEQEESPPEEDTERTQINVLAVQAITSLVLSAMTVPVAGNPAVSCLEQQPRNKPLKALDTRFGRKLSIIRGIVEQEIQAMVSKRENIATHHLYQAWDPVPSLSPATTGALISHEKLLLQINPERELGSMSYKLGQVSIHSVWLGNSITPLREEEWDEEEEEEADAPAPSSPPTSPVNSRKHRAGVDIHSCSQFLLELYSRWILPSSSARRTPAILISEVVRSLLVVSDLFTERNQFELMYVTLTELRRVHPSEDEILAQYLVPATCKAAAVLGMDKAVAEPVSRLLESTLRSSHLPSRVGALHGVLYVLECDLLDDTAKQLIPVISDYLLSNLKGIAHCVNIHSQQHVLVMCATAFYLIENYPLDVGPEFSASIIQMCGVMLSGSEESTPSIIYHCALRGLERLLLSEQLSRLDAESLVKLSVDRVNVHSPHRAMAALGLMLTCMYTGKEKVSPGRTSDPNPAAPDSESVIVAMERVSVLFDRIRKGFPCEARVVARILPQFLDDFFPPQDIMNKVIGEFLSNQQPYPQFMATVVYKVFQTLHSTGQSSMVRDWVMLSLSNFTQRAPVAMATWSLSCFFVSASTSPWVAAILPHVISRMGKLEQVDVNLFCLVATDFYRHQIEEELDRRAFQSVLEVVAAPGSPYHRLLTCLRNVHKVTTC
# Pf apPOL inh – Pf-apPOL DNA polymerase inhibition. Recombinant Pf-apPOL, molecular beacon fluorescence, 1.5 h. inhibition, % at 10 µM. actives 0.25% (n = 210,000). AID 1794808
# Hits are given with their value; - = inactive; . = no result shown. Sampled rows, rich in hits. Any-hit rate of the full collection: about 3.5%. No stated cut-off is given here; in the data, active means inhibition above about 50%; inactive means the rest.
SMILES,mHTT CaM bind,Pf apPOL inh
Cc1ccc(NC(=O)N2CCN(Cc3nc4cccnc4n3-c3ccccc3)CC2)c(C)c1,-,-
O=C(CN1CCC(c2nnc(-c3ccco3)s2)CC1)c1ccc(Cl)cc1,72,-
COc1cc(C(=O)N2CCN(Cc3cccc(Br)c3)CC2)cc(OC)c1OC,-,-
O=C1NC(=Nc2ccccc2)S/C1=C/c1ccccc1Br,-,-
O=C(NC1CC1)C1CCCN(C(=O)c2ccc(F)cc2)C1 (centres undefined),-,-
O=C(c1cc2sccc2n1Cc1ccccc1F)N1CCOCC1,-,-
CCCCC[C@H](C)N1C[C@@H](COCc2ccccc2)Oc2cc(N3CCC[C@H]3C(N)=O)ccc2S1(=O)=O,69,-
O=C(CC(NCc1ccco1)C(=O)O)Nc1cc(Cl)ccc1O (centres undefined),-,-
CCOc1cccc(C2Oc3ccccc3C3CC(c4cccs4)=NN32)c1O (centres undefined),50,-
COc1ccccc1-c1nc(-c2ccc([N+](=O)[O-])cc2)no1,-,-
O=[N+]([O-])c1ccc(N=Cc2cc3c(cc2[N+](=O)[O-])OCO3)c(Br)c1,-,-
CC(=O)c1cccc(NC(=O)CN(C)S(=O)(=O)c2ccc3[nH]c4c(c3c2)CCCC4)c1,-,-
CCNc1nc(NCC)nc(OCCNS(=O)(=O)c2cc(C)ccc2C)n1,-,89
CCc1noc(-c2cnc3nc(C)ccc3c2Nc2ccccc2C)n1,-,-
COc1ccc(/C=C/C(=O)Nc2nc3n(n2)C(c2ccccc2)C=C(c2ccccc2)N3)cc1 (centres undefined),72.0,-
COc1ccc(S(=O)(=O)N2CC=C(c3cn(C)c4ncccc34)CC2)cc1Cl,-,-
Cc1ccnc(NS(=O)(=O)c2ccc(NC(=O)c3ccc(-n4ccnc4)nn3)cc2)n1,-,-
CCN(CCNC(=O)CN1C(=O)/C(=C/c2ccccc2F)Sc2ccccc21)c1ccccc1,-,-
Cc1cccc(C(=O)N2N=C(c3ccc(Br)cc3)CC2(O)C(F)(F)F)c1 (centres undefined),97,-
Cc1cc(C)c(O)c(N=Cc2cc(Cl)cc([N+](=O)[O-])c2O)c1,-,-
Cc1nc2c(-c3ccc(Cl)cc3)c[nH]n2c(=O)c1Cl,-,-
O=C(NCC1CCN(c2cc(-c3cccnc3)[nH]n2)CC1)c1ccc2ccccc2n1,-,-
COc1nccnc1N1CCC(NC(=O)c2cccs2)C1 (centres undefined),-,-
CC(C)N(Cc1ccccc1)c1ncnc(N)c1[N+](=O)[O-],-,-
Cc1ncc2c(n1)CCN(S(=O)(=O)c1cccc(F)c1)C2,-,-
SMILES,mHTT CaM bind,Pf apPOL inh
Cc1noc(COC2CCCN(C(=O)c3ccc(F)c(F)c3)C2)n1 (centres undefined),-,-
CN(C)C=CC(=N)SCc1c(F)cccc1Cl,.,-
c1ccc(-c2n[nH]c(C3CCCN3Cc3ccccn3)n2)cc1 (centres undefined),100,-
Cc1ccc(C(=O)N2CCC3(CC2)CN(C)CC3c2noc(C3CC3)n2)cn1 (centres undefined),-,-
N#CC1=CN(c2ccc(F)c(Cl)c2)c2ccccc2S1(=O)=O,-,-
CCOc1ccc(C2CC(c3cccc(OC)c3)n3nc(N)nc3N2)cc1 (centres undefined),-,-
O=C(CN1CCC(c2nc(-c3ccccc3)no2)CC1)Nc1ccccc1Br,-,-
CC1=CC(=O)C(C(C)C)=C/C1=N\OC(=O)c1cccc(Br)c1,-,-
Fc1ccc(N2CCN(c3ncc4c(n3)CCN(Cc3ccccc3)C4)CC2)cc1,-,-
CC1=C(C#N)C(=O)NC(=O)/C1=C\c1ccc(-c2ccc(C(=O)O)cc2)o1,-,-
Cc1ccc(CNC(=O)c2oc3ccc(S(=O)(=O)N4CCCCC4)cc3c2C)cc1,-,-
Cc1cccc(NC(=O)c2cc(C)n3nccc3n2)c1,-,-
C=CCSc1nnc2n(-c3ccccc3)c(=O)c3c4c(sc3n12)CCC4,-,-
CN(C)Cc1c(O)ccc2c(=O)c(Oc3ccc4ccccc4c3)c(C(F)(F)F)oc12,76,-
Cc1cccc(CNC(=O)c2nn(C)c3c2CN(C(=O)CC(C)C)CC3)c1,-,-
O=C(NCCOc1ccc(-c2ccccn2)nn1)c1ccco1,100.3,-
CC(C)CN1CCn2cc(C(=O)N3CCN(c4ccccc4F)CC3)nc2C1,-,-
N#CCC[C@@H]1CC[C@]2(CCCN(C(=O)c3ccccc3)C2)O1,-,-
CC1(C)CC(=O)C2=C(C1)c1c(ccc3ncccc13)NC2c1ccc(Cl)cc1 (centres undefined),-,58
c1coc(C2Oc3ccccc3C3CC(c4cccs4)=NN32)c1 (centres undefined),92,-
CCN(CC)C(=O)c1cc2sc(C)c(CN3CCCCC3)c2[nH]1,-,-
CC(C)(C)CC(C)(C)c1ccc(OCC(O)C[N+](C)(C)C)cc1 (centres undefined),-,-
Cc1ccccc1NC(=O)c1ccc(-c2ccsc2)nc1,-,59
COc1ccc(C=Nc2c(-c3ccc(O)c(OC)c3)nc3ccccn23)cc1O,-,-
CCOc1ccccc1Nc1cc(C)nc2c(C)cccc12,-,-
SMILES,mHTT CaM bind,Pf apPOL inh
O=C(Cc1ccccc1F)Nc1cc(-c2ccccn2)no1,-,-
Cc1nc(C)c(Cc2ccc(Cl)cc2)c(N2CCN(C(=O)C3CCOC3)CC2)n1 (centres undefined),64,-
Cc1ccc(-n2c(O)c(C=C3C=CC=N3)c(=O)[nH]c2=O)cc1,-,-
O[C@H]1C[C@H](c2ccc(Cl)cc2)N(CC2CCCCC2)C[C@@H]1n1cc(C2CC2)nn1,80.1,-
COc1cc2c(cc1OC)C(COc1ccc(F)cc1)N(C(=O)c1ccccc1OC)CC2 (centres undefined),81,-
O=C1C(=Cc2ccco2)Oc2c1ccc(O)c2CN1CCOCC1,-,-
O=Cc1[nH]c2ccccc2c1Nc1ccc([N+](=O)[O-])cc1,100,-
CC(=O)N(Cc1ccc2c(c1)OCO2)Cc1cc(-c2ccc(C)cc2C)on1,61.2,-
O=C1Nc2ccc(Br)cc2C12NN=C(c1ccccc1)S2 (centres undefined),100.0,-
CN(C)c1ncccc1C(=O)Nc1ccccc1Cl,-,-
O=C(NC1CCCCCC1)C1CCN(c2ncc(-c3ccccc3)cn2)CC1,-,-
COc1ccc(OC)c(/C=c2\sc3nc(-c4ccc(Cl)cc4)nn3c2=O)c1,-,-
Cc1ccsc1C1C2=C(CCCC2=O)Nc2ncnn21 (centres undefined),-,-
O=C(c1cccc2[nH]ccc12)N1CCC2(CC1)NC(=O)N(Cc1ccc(Cl)cc1)C2=O,-,-
O=C(NCCN1CCN(c2cccc(C(F)(F)F)c2)CC1)C1(n2cccc2)CCCCC1,97,-
CSc1nc2c(c(=O)[nH]1)C1(CCCCC1)Cc1ccccc1-2,-,-
Cc1nccn1-c1ccc(C(=O)NCc2ccc(Cl)cc2)nn1,-,-
Cc1ccc2ccccc2c1C[N+](C)(C)CC#Cc1ccccc1,77.4,.
Cc1ccc(CNC(=O)C2(C)CCCN(C(=O)NCc3ccccc3)C2)cc1 (centres undefined),-,-
CCOc1ccc(-c2n[nH]c(C)c2Oc2ccc(F)cc2)c(O)c1,-,-
CCC(=O)Nc1nc2ccccc2n1Cc1ccc(Cl)cc1,72,-
Cc1ccccc1CNc1ccc2c(c1)OCO2,90.9,-
CCCn1cnc2sc(C(=O)NCC(OCC)OCC)c(C)c2c1=O,-,-
NC(=O)c1ccc(-c2nnc(Nc3ccc(C(=O)Nc4ccccc4)cc3)c3ccccc23)cc1,87.2,-
Cc1nc(C(=O)NCCCN2CCCc3ccccc32)c(C)n1C1CCN(C)CC1,96.9,-
